Sampled rows, rich in hits. Any-hit rate of the full collection: about 4.1%.
DAX1 inh-1: DAX1 (NR0B1) inhibitors on StAR promoter, primary screen, cell-based, luminescence, SF-1 (NR5A1), full-length DAX-1 | HEK293T StAR-luciferase reporter, SF-1/DAX-1 repression relief | inhibition, % at 6.8 µM | 1.1% of 370,000 active;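 active = inhibition above the mean over all tested compounds plus 3 SD, cut at about 3.6% in these data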;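 note: 0% = DAX-1 cells with DMSO and 100% = cells lacking DAX-1 with DMSO; higher inhibition means more luminescence from relief of DAX-1 repression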
DAX1 inh-2: DAX1 (NR0B1) inhibitors, primary screen, cell-based, HEK293, Gal4-DAX1, luciferase luminescence; AID 504766, 2011; Nuclear receptor subfamily 0 group B member 1 (Homo sapiens), P51843; 0.99% of 340,000 active; HEK293 Gal4-DAX1 luciferase reporter; inhibition, % at 6.75 µM;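 active = inhibition above the mean over all tested compounds plus 3 SD, cut at about 4.2% in these data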;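 note: 0% = DAX1-transfected cells with DMSO and 100% = empty-vector control cells with DMSO; inhibition shows as a rise in luminescence from relieved DAX1 repression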
Target sequence (P51843 207-470 limits assumed): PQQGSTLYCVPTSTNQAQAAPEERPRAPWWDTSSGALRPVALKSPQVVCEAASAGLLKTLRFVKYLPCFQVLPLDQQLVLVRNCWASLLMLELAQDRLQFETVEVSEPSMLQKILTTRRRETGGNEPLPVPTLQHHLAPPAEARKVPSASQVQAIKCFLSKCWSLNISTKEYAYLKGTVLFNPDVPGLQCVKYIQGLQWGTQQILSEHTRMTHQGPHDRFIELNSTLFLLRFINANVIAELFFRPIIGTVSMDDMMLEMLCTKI
ssDAF-12 act: S. stercoralis DAF-12 nuclear receptor activators, primary screen, cell-based, luminescence, HEK293, GRIP1 co-expression, lit1-tk-luc | HEK293 ssDAF-12/GRIP1 lit1-tk-luc reporter; % of 3 µM dafachronic acid response | Nuclear hormone receptor DAF-12 (Strongyloides stercoralis) | 1% of 370,000 active | activation, % at 6.8 µM;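 active = activation above the mean over all tested compounds plus 3 SD, cut at about 0.9% in these data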;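 note: 0% = DMSO-only wells and 100% = 3 µM delta7-dafachronic acid wells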
hcDAF12 agonist: H. contortus DAF-12 nuclear receptor activators, primary screen, cell-based, luminescence, HEK293, lit1-tk-luc reporter | HEK293 hcDAF-12 lit1-tk-luc reporter; 0% DMSO, 100% Δ7-dafachronic acid | activation, % at 6.8 µM | AID 652067, 2013 | 1.4% of 370,000 active;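 active = activation above the mean of all tested compounds plus 3 SD, cut at about 5.5% in these data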;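 note: 100% = response to 3 µM Δ7-dafachronic acid high control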
hgDAF-12 ag: H. glycines DAF-12 receptor agonists, primary screen, cell-based, luminescence, HEK293, GAL4 fusion, UAS-luciferase. Nuclear hormone receptor DAF-12 (Heterodera glycines), GAL4 fusion. HEK293 GAL4-hgDAF12 UAS-luciferase reporter, agonist luminescence; normalized to butyrate control. activation, % at 6.8 µM. 1.8% of 370,000 active. AID 687014, 2013;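 active = activation above a cutoff set at the mean of all screened compounds plus 3 SD, cut at about 10% in these data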;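 note: 0% = DMSO wells and 100% = sodium butyrate wells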
* marks the source's active call; other numbers are inactive results.

CCCCOC(=O)/C=C\C(=O)OCCCC was read as DAX1 inh-1 1, DAX1 inh-2 6.9*, ssDAF-12 act -1, hcDAF12 agonist -1 and hgDAF-12 ag -1.
`O=C(CCNC(=O)N1CC(=O)Nc2ccccc21)Nc1cccc(Cl)c1` gave DAX1 inh-1 2, DAX1 inh-2 2, ssDAF-12 act 0, hcDAF12 agonist 4 and hgDAF-12 ag 7.
`O=C(CCNC(=O)N1CC(=O)Nc2ccccc21)NCc1cccc(Cl)c1` gave DAX1 inh-1 4.4*, DAX1 inh-2 3, ssDAF-12 act -1, hcDAF12 agonist 0 and hgDAF-12 ag 4.
CC(=O)Cn1cnc2sc(-c3ccccc3)cc2c1=O was read as DAX1 inh-1 2, DAX1 inh-2 1, ssDAF-12 act -1, hcDAF12 agonist 3 and hgDAF-12 ag 11*.
Cc1ccc(N(CC(=O)NCCc2ccccc2)C(=O)CCC(=O)Nc2cc(C)ccn2)cc1 was read as DAX1 inh-1 0, DAX1 inh-2 5.4*, ssDAF-12 act -1, hcDAF12 agonist 1 and hgDAF-12 ag 0.
Screening CC[C@]12c3[nH]c4cc(-c5ccco5)ccc4c3CCN1C(=O)[C@@H](CC(=O)NCc1ccco1)C[C@@H]2C(=O)N1CCN(C(=O)c2ccco2)CC1 returned DAX1 inh-1 0, DAX1 inh-2 -1, ssDAF-12 act 0, hcDAF12 agonist -2 and hgDAF-12 ag -2.
CCc1ccc(Nc2nnc(SCC(=O)Nc3ccc(C(=O)O)cc3)s2)cc1 was read as DAX1 inh-1 3.7*, DAX1 inh-2 4, ssDAF-12 act 0, hcDAF12 agonist 1 and hgDAF-12 ag 5.
Screening Cc1ccc(C(=O)OCc2nc3ccccc3s2)o1 returned DAX1 inh-1 3, DAX1 inh-2 0, ssDAF-12 act 0, hcDAF12 agonist 5.8* and hgDAF-12 ag 8.
For Cn1cc(CN2CCCC(CO)(Cc3ccccc3)C2)c2ccccc21 (centres undefined) the results were DAX1 inh-1 0, DAX1 inh-2 4.9*, ssDAF-12 act -1, hcDAF12 agonist -2 and hgDAF-12 ag 1.
Screening Cc1ccc(S(=O)(=O)Nc2nc3ccccc3nc2NCc2ccco2)cc1 returned DAX1 inh-1 3, DAX1 inh-2 1, ssDAF-12 act 1.4*, hcDAF12 agonist 6 and hgDAF-12 ag 6.
`COc1ccc(OC)c(S(=O)(=O)N2CCC(C(=O)N3CCN(C4CCCCC4)CC3)CC2)c1` gave DAX1 inh-1 4.2*, ssDAF-12 act -1, hcDAF12 agonist 0 and hgDAF-12 ag -1.
Screening COCCN1CCN(C(=O)c2cc(COc3ccc(Cl)cc3OC)on2)CC1 returned DAX1 inh-1 4.3*, DAX1 inh-2 1, ssDAF-12 act 0, hcDAF12 agonist 4 and hgDAF-12 ag 6.
`Cc1ccc(OCC(=O)OCC(=O)c2ccccc2)cc1C` gave DAX1 inh-1 2, DAX1 inh-2 -1, ssDAF-12 act -1, hcDAF12 agonist 2 and hgDAF-12 ag -3.
`CCCCCCn1cnc2c(oc3nc4c(cc32)CCCC4)c1=O` gave DAX1 inh-1 1, DAX1 inh-2 -1, ssDAF-12 act -1, hcDAF12 agonist 0 and hgDAF-12 ag 7.
COc1ccc(C(=O)/C=C(/C)N(C)C)cc1 was read as DAX1 inh-1 0, DAX1 inh-2 1, ssDAF-12 act -1, hcDAF12 agonist -1 and hgDAF-12 ag -3.
`CCOC(=O)C1=C(C)NC(C)=C(C(=O)OCC)C1/C=C/c1ccccc1OC` gave DAX1 inh-1 -1, DAX1 inh-2 6.4*, ssDAF-12 act -2, hcDAF12 agonist -2 and hgDAF-12 ag -2.
COc1ccc(C2OCCNC3C2C(=O)N(Cc2ccc(OC)cc2OC)C3Cc2ccccc2)cc1 (centres undefined) was read as ssDAF-12 act -2, hcDAF12 agonist -2 and hgDAF-12 ag -1.
O=C(Nc1cccc(Cl)c1)Nc1cccc(Cl)c1 was read as DAX1 inh-1 0, DAX1 inh-2 0, ssDAF-12 act -1, hcDAF12 agonist 0 and hgDAF-12 ag 5.
`CCn1nc(C)c(CN2CCC(Oc3ccc(C(=O)N4CCCC4)cc3)CC2)c1C` gave DAX1 inh-1 0, DAX1 inh-2 0, ssDAF-12 act -1, hcDAF12 agonist -2 and hgDAF-12 ag 0.
COc1ccc(C(=O)OCCc2sc[n+](CC(=O)c3ccccc3)c2C)cc1 was read as DAX1 inh-1 -1, DAX1 inh-2 4.5*, ssDAF-12 act -2, hcDAF12 agonist 0 and hgDAF-12 ag 2.
`COc1ccc2cc3c(N)nn(C(=O)c4ccccc4Cl)c3nc2c1` gave DAX1 inh-1 -2, DAX1 inh-2 0, ssDAF-12 act -3, hcDAF12 agonist -5 and hgDAF-12 ag 5.
`CC(=O)Nc1ccccc1C(=O)C(=O)Nc1ccc(C)c(C)c1` gave DAX1 inh-1 2, DAX1 inh-2 3, ssDAF-12 act -1, hcDAF12 agonist 0 and hgDAF-12 ag 11*.
`COC(=O)C1=C(NC(=O)c2ccc(C)c(C)c2)CCS1` gave DAX1 inh-1 0, DAX1 inh-2 0, ssDAF-12 act 0, hcDAF12 agonist 6.1* and hgDAF-12 ag 4.
`N#Cc1nc(Cc2ccccc2)oc1N1CCCC1` gave DAX1 inh-1 0, DAX1 inh-2 6.2*, ssDAF-12 act -1, hcDAF12 agonist -1 and hgDAF-12 ag 2.
CC(C(=O)Nc1ccc2c(c1)OCCO2)N(C)Cc1c(F)cccc1Cl (centres undefined) was read as DAX1 inh-1 1, DAX1 inh-2 4.5*, ssDAF-12 act 0, hcDAF12 agonist -2 and hgDAF-12 ag -1.
Screening COc1ccc(C(C(=O)N(C)C2CCCC2)N(Cc2ccc(F)cc2)C(=O)c2sccc2Cl)cc1OC (centres undefined) returned DAX1 inh-1 -2, ssDAF-12 act -2, hcDAF12 agonist 2 and hgDAF-12 ag -3.
`O=C1NC[C@@H](CCCCN2C[C@H](Cc3ccc(O)cc3)N(CC3CCCCC3)C(=O)C2=O)N(CC2CCCCC2)C1=O` gave DAX1 inh-1 1, ssDAF-12 act -1, hcDAF12 agonist 0 and hgDAF-12 ag 0.
O=C(NCc1cccnc1)c1ccc2c(c1)N(Cc1ccccc1)CCS2 was read as DAX1 inh-1 1, DAX1 inh-2 6.0*, ssDAF-12 act -1, hcDAF12 agonist -3 and hgDAF-12 ag -1.
`COc1ccccc1C(=O)N1CCN(C(=O)[C@H](CCc2ccccc2)NC(=O)[C@H]2O[C@@H](n3cnc4c(N)ncnc43)[C@H](O)[C@@H]2O)CC1` gave DAX1 inh-1 1, ssDAF-12 act -2, hcDAF12 agonist 1 and hgDAF-12 ag 0.

Assay outcomes deposited in PubChem by The Scripps Research Institute Molecular Screening Center.
